# How the values were obtained:
# Test in all cases: DAPPL (digital affinity profiling via proximity ligation, sequencing); 10 mM Tris-HCl pH 7.5, 50 mM NaCl, 1 mM DTT, 4% glycerol, room temperature, 30 min; GST-TFs on glutathione beads, 16-mer random dsDNA library, 0.1% formaldehyde crosslink after washing; high values mean tight binding
# [1] = biological target: T1, FLI1 (Homo sapiens, UniProt Q01543 1-452); conditions: protein: recombinant; tags: N-terminal GST; dsDNA, one strand shown
# T1 sequence: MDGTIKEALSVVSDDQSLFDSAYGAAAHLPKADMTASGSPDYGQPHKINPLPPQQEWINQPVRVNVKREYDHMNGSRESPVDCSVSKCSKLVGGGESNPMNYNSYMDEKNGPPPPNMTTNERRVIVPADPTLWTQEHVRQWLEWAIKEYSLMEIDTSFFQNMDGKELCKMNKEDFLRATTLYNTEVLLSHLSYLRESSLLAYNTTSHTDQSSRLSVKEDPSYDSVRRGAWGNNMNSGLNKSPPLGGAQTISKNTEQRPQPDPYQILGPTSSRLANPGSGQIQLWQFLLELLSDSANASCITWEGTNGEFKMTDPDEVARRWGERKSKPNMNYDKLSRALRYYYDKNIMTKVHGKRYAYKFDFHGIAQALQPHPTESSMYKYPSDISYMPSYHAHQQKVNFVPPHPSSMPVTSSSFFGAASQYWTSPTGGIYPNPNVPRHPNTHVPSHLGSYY
# Method in brief: (§1)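 The binding signal reported is, for every hexamer, its read frequency for a factor over its read frequency for the tag-only sample. Reads came from pools of yeast-expressed, GST-fused human transcription factors on glutathione beads, barcoded with DNA and mixed with that sample, which were incubated with 200 nmole of a random double-stranded 16-mer DNA library in Tris/NaCl/DTT/glycerol buffer at room temperature for 30 min. After washing, the pools were crosslinked with 0.1% formaldehyde, proximity-ligated with BsaI/T4 ligase for 1 h at 37 °C, PCR-amplified and sequenced on an Illumina NextSeq500.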
# [2] = biological target: T2, ELK1 (Homo sapiens, UniProt P19419 1-428); conditions: protein: recombinant; tags: N-terminal GST; dsDNA, one strand shown
# T2 sequence: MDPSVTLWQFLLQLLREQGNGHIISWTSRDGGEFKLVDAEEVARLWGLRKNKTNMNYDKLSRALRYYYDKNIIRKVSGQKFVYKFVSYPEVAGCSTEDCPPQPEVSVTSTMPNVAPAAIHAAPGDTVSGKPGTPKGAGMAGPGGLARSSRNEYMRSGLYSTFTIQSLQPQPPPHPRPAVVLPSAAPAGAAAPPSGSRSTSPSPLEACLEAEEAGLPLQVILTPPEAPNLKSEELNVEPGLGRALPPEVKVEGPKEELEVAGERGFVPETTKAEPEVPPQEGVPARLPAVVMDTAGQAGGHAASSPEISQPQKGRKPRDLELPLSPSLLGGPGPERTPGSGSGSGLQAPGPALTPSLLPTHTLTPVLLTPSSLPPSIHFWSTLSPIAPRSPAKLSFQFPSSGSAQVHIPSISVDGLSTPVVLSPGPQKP
# Method in brief: as §1
# [3] = biological target: T3, GABPA (Homo sapiens, UniProt Q06546 1-454); conditions: protein: recombinant; tags: N-terminal GST; dsDNA, one strand shown
# T3 sequence: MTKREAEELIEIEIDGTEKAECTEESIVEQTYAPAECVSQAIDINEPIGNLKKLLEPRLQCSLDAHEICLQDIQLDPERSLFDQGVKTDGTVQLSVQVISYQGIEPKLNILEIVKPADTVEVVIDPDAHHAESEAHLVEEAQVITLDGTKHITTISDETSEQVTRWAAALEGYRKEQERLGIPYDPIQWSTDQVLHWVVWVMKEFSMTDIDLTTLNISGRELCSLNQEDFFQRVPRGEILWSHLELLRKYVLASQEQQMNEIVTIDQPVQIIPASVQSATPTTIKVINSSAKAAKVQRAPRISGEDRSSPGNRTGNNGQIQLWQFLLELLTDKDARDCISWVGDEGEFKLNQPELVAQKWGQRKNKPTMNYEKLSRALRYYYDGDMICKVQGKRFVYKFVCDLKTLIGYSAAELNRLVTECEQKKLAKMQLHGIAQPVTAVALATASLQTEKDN
# Method in brief: as §1
# [4] = biological target: T4, ERG (Homo sapiens, UniProt P11308 1-479); conditions: protein: recombinant; tags: N-terminal GST; dsDNA, one strand shown
# T4 sequence: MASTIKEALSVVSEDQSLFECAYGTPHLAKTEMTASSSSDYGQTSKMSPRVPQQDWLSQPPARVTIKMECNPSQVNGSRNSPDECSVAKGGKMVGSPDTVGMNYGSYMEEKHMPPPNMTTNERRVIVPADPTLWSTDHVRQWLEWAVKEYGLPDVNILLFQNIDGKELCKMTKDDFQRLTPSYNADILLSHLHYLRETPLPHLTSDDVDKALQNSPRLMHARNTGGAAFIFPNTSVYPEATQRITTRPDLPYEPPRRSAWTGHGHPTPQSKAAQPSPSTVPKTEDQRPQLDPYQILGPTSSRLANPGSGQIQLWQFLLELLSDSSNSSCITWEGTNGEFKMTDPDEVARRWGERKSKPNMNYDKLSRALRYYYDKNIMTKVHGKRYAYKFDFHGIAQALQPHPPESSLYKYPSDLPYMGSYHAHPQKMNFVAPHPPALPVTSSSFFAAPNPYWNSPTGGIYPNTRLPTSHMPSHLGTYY
# Method in brief: as §1
# [5] = biological target: ELF1 (Homo sapiens, UniProt P32519 1-619); conditions: protein: recombinant; tags: N-terminal GST; dsDNA, one strand shown
# Method in brief: as §1
# [6] = biological target: T5, EHF (Homo sapiens, UniProt Q9NZC4 1-300); conditions: protein: recombinant; tags: N-terminal GST; dsDNA, one strand shown
# T5 sequence: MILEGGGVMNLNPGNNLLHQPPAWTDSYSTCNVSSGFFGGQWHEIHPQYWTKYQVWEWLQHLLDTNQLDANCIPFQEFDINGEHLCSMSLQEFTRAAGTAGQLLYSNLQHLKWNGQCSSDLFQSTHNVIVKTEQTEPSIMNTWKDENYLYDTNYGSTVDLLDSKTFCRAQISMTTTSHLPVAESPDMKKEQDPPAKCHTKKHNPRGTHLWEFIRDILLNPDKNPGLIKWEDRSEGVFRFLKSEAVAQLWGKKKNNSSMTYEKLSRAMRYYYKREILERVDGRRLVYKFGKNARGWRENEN
# Method in brief: as §1
# [7] = biological target: SPI1 (Homo sapiens, UniProt P17947 1-270); conditions: protein: recombinant; tags: N-terminal GST; dsDNA, one strand shown
# Method in brief: as §1
# [8] = biological target: SPIB (Homo sapiens, UniProt Q01892 1-262); conditions: protein: recombinant; tags: N-terminal GST; dsDNA, one strand shown
# Method in brief: as §1
# [9] = biological target: T6, ELK3 (Homo sapiens, UniProt P41970 1-407); conditions: protein: recombinant; tags: N-terminal GST; dsDNA, one strand shown
# T6 sequence: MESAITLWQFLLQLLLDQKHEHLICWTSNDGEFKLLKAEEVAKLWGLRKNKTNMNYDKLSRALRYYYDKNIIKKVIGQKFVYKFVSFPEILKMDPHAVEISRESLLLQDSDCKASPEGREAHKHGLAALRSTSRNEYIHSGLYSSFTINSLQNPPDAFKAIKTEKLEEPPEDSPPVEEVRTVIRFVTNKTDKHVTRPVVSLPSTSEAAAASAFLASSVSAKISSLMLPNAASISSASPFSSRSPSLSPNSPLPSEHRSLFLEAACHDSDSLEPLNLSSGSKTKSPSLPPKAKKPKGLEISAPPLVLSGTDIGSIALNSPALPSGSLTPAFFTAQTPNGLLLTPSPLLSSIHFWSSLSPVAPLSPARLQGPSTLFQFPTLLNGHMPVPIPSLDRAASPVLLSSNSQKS
# Method in brief: as §1
# [10] = biological target: T7, FEV (Homo sapiens, UniProt Q99581 1-238); conditions: protein: recombinant; tags: N-terminal GST; dsDNA, one strand shown
# T7 sequence: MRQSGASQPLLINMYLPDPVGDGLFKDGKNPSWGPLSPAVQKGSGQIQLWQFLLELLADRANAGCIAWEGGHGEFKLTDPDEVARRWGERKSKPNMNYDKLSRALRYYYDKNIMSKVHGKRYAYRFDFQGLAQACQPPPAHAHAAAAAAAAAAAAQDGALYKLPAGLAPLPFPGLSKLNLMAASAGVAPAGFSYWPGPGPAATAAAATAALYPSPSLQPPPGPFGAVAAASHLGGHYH
# Method in brief: as §1
# [11] = biological target: ETV5 (Homo sapiens, UniProt P41161 1-510); conditions: protein: recombinant; tags: N-terminal GST; dsDNA, one strand shown
# Method in brief: as §1
# [12] = biological target: HSF1 (Homo sapiens, UniProt Q00613 1-529); conditions: protein: recombinant; tags: N-terminal GST; chain copies: 3; dsDNA, one strand shown
# Method in brief: as §1
# [13] = biological target: T8, SPIC (Homo sapiens, UniProt Q8N5J4 1-248); conditions: protein: recombinant; tags: N-terminal GST; dsDNA, one strand shown
# T8 sequence: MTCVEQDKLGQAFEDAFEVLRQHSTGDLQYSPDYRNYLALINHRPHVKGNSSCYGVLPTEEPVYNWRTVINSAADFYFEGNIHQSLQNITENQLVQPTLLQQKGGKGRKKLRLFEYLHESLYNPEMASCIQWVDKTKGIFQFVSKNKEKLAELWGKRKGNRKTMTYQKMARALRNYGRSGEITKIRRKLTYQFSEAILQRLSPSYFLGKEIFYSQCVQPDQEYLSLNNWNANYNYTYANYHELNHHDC
# Method in brief: as §1
# [14] = biological target: ELF4 (Homo sapiens, UniProt Q99607 1-663); conditions: protein: recombinant; tags: N-terminal GST; dsDNA, one strand shown
# Method in brief: as §1
# [15] = biological target: T9, ELK4 (Homo sapiens, UniProt P28324-2 1-405); conditions: protein: recombinant; tags: N-terminal GST; dsDNA, one strand shown
# T9 sequence: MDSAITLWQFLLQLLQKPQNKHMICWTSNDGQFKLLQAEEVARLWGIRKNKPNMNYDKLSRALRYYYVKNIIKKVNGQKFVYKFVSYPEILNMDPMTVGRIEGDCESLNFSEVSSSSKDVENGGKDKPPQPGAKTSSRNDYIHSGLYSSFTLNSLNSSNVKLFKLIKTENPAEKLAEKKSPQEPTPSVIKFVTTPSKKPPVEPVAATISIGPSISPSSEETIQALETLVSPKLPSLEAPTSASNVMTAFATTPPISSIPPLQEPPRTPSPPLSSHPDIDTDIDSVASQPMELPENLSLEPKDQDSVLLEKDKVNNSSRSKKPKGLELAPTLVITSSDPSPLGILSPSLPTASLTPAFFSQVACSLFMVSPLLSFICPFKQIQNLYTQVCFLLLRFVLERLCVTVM
# Method in brief: as §1
# [16] = biological target: T10, ETV2 (Homo sapiens, UniProt O00321 1-342); conditions: protein: recombinant; tags: N-terminal GST; dsDNA, one strand shown
# T10 sequence: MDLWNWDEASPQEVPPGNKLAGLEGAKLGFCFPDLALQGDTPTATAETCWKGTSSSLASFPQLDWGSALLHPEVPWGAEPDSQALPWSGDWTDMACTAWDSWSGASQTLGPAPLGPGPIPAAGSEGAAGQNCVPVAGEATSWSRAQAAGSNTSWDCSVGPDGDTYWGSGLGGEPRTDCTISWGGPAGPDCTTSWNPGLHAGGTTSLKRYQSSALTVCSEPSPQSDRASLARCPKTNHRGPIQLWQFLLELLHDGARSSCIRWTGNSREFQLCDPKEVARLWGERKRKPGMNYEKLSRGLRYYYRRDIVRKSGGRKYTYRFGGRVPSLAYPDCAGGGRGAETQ
# Method in brief: as §1
# [17] = biological target: T11, ELF3 (Homo sapiens, UniProt P78545 1-371); conditions: protein: recombinant; tags: N-terminal GST; dsDNA, one strand shown
# T11 sequence: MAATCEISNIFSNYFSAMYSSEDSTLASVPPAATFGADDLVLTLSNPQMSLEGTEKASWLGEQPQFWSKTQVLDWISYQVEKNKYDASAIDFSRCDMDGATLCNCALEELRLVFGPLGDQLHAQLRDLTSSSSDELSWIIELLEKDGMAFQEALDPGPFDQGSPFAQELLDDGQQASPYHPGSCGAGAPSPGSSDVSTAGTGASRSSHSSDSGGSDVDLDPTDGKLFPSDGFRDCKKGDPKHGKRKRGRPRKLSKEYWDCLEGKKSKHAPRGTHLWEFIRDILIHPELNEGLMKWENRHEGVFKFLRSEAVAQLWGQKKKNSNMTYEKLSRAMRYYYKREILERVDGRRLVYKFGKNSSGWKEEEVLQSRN
# Method in brief: as §1
# [18] = biological target: CRX (Homo sapiens, UniProt O43186 1-299); conditions: protein: recombinant; tags: N-terminal GST; dsDNA, one strand shown
# Method in brief: as §1
# [19] = biological target: ETV1 (Homo sapiens, UniProt P50549 1-477); conditions: protein: recombinant; tags: N-terminal GST; dsDNA, one strand shown
# Method in brief: as §1
# CRX, sequence (O43186 whole entry): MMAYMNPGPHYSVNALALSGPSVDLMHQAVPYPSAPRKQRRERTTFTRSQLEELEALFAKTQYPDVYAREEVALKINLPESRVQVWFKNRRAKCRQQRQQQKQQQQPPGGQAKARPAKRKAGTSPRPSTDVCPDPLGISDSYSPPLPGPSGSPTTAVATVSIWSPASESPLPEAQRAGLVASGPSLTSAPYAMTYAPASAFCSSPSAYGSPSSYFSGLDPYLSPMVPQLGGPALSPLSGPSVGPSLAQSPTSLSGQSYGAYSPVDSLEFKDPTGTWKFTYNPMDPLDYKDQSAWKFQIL
# SPIB, sequence (Q01892 whole entry): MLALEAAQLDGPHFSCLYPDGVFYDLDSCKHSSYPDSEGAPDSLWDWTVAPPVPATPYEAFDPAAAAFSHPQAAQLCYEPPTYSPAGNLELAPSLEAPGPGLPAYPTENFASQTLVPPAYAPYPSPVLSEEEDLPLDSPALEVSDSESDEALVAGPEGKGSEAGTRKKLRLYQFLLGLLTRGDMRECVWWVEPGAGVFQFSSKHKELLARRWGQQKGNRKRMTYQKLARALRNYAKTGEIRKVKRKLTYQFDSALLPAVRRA
# ETV1, sequence (P50549 whole entry): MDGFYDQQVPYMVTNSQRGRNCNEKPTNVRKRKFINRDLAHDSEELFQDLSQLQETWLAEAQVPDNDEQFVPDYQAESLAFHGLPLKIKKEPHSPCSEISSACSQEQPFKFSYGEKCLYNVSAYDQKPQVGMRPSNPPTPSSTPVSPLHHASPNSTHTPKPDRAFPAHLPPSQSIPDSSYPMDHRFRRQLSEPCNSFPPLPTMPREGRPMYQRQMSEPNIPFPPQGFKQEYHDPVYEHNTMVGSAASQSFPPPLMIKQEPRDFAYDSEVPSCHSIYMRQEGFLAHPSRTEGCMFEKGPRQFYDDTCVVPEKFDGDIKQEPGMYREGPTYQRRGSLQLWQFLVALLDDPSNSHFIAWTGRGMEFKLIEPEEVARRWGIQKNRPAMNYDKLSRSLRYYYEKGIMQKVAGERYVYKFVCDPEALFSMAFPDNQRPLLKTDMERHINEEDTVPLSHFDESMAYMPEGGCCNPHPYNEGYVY
# ELF4, sequence (Q99607 whole entry): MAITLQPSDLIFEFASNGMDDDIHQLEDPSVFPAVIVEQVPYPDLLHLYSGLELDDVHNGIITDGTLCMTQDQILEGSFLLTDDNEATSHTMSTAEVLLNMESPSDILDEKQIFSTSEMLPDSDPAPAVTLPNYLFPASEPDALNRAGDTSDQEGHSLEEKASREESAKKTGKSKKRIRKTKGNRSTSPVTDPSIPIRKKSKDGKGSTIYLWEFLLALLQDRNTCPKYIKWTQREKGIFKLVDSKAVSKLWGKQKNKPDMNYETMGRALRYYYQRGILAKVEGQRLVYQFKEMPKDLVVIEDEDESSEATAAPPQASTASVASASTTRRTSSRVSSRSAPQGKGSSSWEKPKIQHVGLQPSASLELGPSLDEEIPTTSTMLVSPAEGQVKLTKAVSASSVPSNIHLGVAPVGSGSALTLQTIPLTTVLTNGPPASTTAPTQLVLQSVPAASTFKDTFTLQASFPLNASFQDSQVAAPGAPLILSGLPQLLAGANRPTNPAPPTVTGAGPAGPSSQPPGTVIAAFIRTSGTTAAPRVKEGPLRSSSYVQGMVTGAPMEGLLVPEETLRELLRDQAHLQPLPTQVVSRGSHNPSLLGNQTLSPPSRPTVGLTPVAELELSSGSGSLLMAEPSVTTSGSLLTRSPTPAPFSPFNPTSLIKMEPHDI
# HSF1, sequence (Q00613 whole entry): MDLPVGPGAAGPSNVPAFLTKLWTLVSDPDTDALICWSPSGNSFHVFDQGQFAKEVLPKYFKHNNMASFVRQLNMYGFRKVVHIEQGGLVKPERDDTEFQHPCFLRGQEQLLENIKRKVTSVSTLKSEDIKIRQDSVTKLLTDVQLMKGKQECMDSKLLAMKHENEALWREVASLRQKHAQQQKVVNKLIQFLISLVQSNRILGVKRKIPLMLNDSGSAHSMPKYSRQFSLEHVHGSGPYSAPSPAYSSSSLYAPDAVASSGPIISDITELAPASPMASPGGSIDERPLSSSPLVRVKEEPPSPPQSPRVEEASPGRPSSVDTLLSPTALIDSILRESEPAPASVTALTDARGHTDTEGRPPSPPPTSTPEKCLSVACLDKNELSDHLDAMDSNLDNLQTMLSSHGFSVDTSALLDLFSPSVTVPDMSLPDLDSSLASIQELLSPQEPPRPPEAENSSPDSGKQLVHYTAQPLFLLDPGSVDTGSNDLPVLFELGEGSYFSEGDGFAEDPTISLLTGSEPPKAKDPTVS
# ELF1, sequence (P32519 whole entry): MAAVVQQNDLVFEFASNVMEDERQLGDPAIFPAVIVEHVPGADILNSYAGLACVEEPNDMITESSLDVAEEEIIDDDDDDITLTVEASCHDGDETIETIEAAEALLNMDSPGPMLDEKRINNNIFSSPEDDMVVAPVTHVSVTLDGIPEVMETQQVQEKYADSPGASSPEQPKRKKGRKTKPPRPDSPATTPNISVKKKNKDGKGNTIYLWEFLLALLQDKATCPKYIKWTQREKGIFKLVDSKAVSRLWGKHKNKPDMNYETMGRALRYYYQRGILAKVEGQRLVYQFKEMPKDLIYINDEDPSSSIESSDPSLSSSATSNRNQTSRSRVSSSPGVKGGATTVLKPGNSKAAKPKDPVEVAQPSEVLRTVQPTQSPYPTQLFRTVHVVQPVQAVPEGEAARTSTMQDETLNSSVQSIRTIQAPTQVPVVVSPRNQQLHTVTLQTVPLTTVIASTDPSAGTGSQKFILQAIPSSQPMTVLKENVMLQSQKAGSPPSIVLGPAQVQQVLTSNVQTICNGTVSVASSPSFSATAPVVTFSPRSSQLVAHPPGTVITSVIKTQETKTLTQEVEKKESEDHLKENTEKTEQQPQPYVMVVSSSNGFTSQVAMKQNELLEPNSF
# ETV5, sequence (P41161 whole entry): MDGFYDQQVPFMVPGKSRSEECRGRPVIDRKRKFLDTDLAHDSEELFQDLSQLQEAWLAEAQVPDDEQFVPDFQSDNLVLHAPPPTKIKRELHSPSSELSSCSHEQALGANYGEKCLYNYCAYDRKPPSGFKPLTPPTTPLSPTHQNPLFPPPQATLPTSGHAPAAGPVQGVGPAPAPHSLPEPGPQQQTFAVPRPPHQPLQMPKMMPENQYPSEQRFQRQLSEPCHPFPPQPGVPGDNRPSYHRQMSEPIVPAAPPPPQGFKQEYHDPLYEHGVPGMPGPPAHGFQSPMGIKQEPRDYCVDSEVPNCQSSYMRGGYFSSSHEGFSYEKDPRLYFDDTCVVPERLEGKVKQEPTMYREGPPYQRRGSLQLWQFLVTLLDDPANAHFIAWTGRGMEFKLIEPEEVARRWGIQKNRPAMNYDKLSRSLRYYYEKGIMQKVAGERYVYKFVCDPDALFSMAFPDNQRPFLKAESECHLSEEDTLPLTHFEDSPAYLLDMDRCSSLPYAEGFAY
sequence,measurement,setting,value
GGAATT,binding signal,[1],"1.14 fold enrichment (6-mer frequency, TF over GST control)"
same,binding signal,[2],"1.1 fold enrichment (6-mer frequency, TF over GST control)"
same,binding signal,[3],"1 fold enrichment (6-mer frequency, TF over GST control)"
same,binding signal,[4],"1.12 fold enrichment (6-mer frequency, TF over GST control)"
same,binding signal,[5],"1.07 fold enrichment (6-mer frequency, TF over GST control)"
same,binding signal,[6],"1.24 fold enrichment (6-mer frequency, TF over GST control)"
same,binding signal,[7],"1.16 fold enrichment (6-mer frequency, TF over GST control)"
same,binding signal,[8],"1.18 fold enrichment (6-mer frequency, TF over GST control)"
same,binding signal,[9],"1.24 fold enrichment (6-mer frequency, TF over GST control)"
same,binding signal,[10],"1.17 fold enrichment (6-mer frequency, TF over GST control)"
same,binding signal,[11],"1.21 fold enrichment (6-mer frequency, TF over GST control)"
same,binding signal,[12],"1.45 fold enrichment (6-mer frequency, TF over GST control)"
same,binding signal,[13],"1.11 fold enrichment (6-mer frequency, TF over GST control)"
same,binding signal,[14],"1.07 fold enrichment (6-mer frequency, TF over GST control)"
same,binding signal,[15],"1.1 fold enrichment (6-mer frequency, TF over GST control)"
same,binding signal,[16],"1.13 fold enrichment (6-mer frequency, TF over GST control)"
same,binding signal,[17],"1.12 fold enrichment (6-mer frequency, TF over GST control)"
same,binding signal,[18],"1.46 fold enrichment (6-mer frequency, TF over GST control)"
same,binding signal,[19],"1.18 fold enrichment (6-mer frequency, TF over GST control)"

# — publication PMC7862700, “An all-to-all approach to the identification of sequence-specific readers for epigenetic DNA modifications on cytosine”
